# Experimental data published in PubChem BioAssay AID651871 (Sanford-Burnham Center for Chemical Genomics, 2012).
# Test system: HL-1
# Assay: cardiomyocyte survival under oxidative or metabolic stress – cell-based, panel, H9c2 and HL-1, ATP luminescence, set 2, SAR follow-up (AID 651871);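 further: cells exposed to stressor for 2 h before ATP readout; reference of the scale not given here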
# Details: H9c2/HL-1 cardiomyocytes, 2-deoxyglucose stress, with 2-deoxyglucose, run 5, at 19.8 µM (top of the series)
structure (smiles),measurement,value
COc1ccc2c(c1OC)C(=O)N1c3ccccc3C(=O)N(Cc3cccc(Cl)c3Cl)C21 (stereo unspecified),activity (protection/inhibition),51.6%
